# Laboratory results taken from article PMC7862700, “An all-to-all approach to the identification of sequence-specific readers for epigenetic DNA modifications on cytosine”.
# Assays:
# Test in all cases: DAPPL (digital affinity profiling via proximity ligation, sequencing); 10 mM Tris-HCl pH 7.5, 50 mM NaCl, 1 mM DTT, 4% glycerol, room temperature, 30 min; GST-TFs on glutathione beads, 16-mer random dsDNA library, 0.1% formaldehyde crosslink after washing; high values mean tight binding
# Details in all cases: protein: recombinant; tags: N-terminal GST; dsDNA, one strand shown
# [1] = target: ETV5 (Homo sapiens, UniProt P41161 1-510)
# In short: (§1)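 The binding signal reported is, for every hexamer, its read frequency for a factor over its read frequency for the tag-only sample. Reads came from pools of yeast-expressed, GST-fused human transcription factors on glutathione beads, barcoded with DNA and mixed with that sample, which were incubated with 200 nmole of a random double-stranded 16-mer DNA library in Tris/NaCl/DTT/glycerol buffer at room temperature for 30 min. After washing, the pools were crosslinked with 0.1% formaldehyde, proximity-ligated with BsaI/T4 ligase for 1 h at 37 °C, PCR-amplified and sequenced on an Illumina NextSeq500.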
# [2] = target: T1, SPIC (Homo sapiens, UniProt Q8N5J4 1-248)
# T1 sequence: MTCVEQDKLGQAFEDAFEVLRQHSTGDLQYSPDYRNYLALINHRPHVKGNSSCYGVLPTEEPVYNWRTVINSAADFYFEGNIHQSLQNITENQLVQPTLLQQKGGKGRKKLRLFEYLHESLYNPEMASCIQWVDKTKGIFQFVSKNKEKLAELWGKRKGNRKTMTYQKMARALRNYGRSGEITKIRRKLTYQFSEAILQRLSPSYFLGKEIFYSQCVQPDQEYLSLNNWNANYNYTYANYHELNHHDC
# In short: as §1
# [3] = target: ELF4 (Homo sapiens, UniProt Q99607 1-663)
# In short: as §1
# [4] = target: ETV1 (Homo sapiens, UniProt P50549 1-477)
# In short: as §1
# [5] = target: T2, ERF (Homo sapiens, UniProt P50548 1-548)
# T2 sequence: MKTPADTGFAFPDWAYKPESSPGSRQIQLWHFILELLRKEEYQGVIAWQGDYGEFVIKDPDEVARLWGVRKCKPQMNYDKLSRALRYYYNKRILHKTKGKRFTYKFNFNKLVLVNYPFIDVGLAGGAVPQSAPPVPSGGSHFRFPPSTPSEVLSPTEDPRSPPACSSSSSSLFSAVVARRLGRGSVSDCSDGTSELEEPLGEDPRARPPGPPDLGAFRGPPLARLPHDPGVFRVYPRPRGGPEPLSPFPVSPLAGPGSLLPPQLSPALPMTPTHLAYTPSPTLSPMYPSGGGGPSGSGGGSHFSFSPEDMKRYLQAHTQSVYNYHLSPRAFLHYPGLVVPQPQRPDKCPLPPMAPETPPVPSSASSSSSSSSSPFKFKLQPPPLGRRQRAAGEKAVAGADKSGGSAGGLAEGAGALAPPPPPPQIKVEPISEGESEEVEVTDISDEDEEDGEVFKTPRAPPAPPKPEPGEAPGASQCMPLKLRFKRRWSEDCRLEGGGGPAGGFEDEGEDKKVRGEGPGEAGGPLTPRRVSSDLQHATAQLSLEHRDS
# In short: as §1
# [6] = target: T3, ETV3L (Homo sapiens, UniProt Q6ZN32 1-361)
# T3 sequence: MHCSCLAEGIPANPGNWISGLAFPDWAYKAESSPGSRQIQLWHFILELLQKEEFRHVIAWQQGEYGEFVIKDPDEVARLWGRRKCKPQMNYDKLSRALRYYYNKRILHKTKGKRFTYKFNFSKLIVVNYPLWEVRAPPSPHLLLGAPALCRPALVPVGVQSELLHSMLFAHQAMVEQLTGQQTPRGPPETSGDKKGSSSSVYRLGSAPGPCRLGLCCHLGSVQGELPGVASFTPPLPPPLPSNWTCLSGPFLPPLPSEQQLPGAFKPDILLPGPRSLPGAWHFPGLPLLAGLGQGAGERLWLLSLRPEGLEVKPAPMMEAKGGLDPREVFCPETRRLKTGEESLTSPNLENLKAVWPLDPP
# In short: as §1
# [7] = target: T4, ETS2 (Homo sapiens, UniProt P15036 1-469)
# T4 sequence: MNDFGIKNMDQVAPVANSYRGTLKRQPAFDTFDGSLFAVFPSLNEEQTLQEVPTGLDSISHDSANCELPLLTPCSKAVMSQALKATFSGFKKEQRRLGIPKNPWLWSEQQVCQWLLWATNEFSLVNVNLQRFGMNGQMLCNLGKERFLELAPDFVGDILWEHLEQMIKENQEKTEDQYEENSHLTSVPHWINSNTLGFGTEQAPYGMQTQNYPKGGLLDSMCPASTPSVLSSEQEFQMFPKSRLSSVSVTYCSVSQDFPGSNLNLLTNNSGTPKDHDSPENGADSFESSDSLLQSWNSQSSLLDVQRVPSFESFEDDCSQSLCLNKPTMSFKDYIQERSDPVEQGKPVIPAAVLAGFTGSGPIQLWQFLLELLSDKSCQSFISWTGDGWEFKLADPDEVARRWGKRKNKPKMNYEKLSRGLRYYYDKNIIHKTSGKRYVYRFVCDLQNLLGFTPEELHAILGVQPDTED
# In short: as §1
# [8] = target: T5, SPDEF (Homo sapiens, UniProt O95238 1-335)
# T5 sequence: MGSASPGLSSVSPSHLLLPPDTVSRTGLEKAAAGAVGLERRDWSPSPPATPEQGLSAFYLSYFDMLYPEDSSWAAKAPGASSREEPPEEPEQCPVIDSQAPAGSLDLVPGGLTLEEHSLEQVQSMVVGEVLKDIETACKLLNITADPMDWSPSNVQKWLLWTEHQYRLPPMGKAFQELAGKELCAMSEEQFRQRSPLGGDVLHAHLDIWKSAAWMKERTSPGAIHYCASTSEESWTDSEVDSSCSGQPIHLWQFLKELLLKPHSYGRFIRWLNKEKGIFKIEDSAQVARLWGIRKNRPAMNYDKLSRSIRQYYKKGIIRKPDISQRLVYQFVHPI
# In short: as §1
# [9] = target: T6, ETV3 (Homo sapiens, UniProt P41162-2 1-143)
# T6 sequence: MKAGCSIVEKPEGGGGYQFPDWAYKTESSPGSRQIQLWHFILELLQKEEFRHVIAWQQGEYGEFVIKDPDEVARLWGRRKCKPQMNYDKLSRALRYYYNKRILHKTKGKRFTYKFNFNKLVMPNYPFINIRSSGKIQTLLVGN
# In short: as §1
# [10] = target: ETV6 (Homo sapiens, UniProt P41212 1-452)
# In short: as §1
# Sequence of ETV5 (P41161 whole entry, the tested form may be a part): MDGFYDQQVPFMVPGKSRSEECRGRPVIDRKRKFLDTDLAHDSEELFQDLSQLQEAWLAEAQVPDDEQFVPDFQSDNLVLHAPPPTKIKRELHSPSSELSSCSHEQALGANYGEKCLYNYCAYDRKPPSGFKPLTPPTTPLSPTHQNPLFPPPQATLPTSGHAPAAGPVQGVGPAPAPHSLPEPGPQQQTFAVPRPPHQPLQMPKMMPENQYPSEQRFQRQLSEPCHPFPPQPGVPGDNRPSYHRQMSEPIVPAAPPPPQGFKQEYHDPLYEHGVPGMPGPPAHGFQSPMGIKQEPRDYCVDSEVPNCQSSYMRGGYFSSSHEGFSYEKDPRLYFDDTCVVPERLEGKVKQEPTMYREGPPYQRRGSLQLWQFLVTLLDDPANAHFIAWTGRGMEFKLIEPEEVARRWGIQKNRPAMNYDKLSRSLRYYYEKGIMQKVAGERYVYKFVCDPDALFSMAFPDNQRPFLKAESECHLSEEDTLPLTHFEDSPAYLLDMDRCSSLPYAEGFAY
# Sequence of ETV1 (P50549 whole entry): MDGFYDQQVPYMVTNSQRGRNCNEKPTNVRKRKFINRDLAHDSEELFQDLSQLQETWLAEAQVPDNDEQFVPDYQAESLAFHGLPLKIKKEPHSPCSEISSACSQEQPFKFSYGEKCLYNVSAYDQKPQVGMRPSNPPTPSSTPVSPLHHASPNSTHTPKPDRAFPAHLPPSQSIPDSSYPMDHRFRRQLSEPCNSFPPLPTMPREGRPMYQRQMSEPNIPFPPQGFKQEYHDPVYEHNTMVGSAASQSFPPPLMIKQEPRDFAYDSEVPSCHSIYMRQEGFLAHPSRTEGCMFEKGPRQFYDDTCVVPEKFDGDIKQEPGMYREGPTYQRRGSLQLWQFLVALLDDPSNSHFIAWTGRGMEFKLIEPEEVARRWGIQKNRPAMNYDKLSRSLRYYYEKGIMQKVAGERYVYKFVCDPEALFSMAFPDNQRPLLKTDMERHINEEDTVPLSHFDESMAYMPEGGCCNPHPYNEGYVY
# Sequence of ELF4 (Q99607 whole entry): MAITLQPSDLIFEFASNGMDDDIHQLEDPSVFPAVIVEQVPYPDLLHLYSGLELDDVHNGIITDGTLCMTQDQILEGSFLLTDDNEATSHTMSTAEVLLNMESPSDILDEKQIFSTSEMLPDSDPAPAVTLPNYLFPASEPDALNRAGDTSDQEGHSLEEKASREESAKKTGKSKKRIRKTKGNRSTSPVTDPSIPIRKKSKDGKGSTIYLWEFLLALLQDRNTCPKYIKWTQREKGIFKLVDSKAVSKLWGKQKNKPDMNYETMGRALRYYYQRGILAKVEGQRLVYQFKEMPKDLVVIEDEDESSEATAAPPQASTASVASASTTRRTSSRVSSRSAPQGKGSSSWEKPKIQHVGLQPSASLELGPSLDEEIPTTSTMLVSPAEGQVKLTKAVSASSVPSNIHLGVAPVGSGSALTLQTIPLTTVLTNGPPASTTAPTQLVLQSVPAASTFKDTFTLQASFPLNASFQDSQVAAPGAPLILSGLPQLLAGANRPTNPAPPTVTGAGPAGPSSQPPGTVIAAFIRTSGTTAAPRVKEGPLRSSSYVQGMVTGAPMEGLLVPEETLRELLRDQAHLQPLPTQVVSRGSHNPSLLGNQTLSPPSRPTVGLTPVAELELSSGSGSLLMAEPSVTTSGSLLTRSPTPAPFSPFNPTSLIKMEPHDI
# Sequence of ETV6 (P41212 whole entry): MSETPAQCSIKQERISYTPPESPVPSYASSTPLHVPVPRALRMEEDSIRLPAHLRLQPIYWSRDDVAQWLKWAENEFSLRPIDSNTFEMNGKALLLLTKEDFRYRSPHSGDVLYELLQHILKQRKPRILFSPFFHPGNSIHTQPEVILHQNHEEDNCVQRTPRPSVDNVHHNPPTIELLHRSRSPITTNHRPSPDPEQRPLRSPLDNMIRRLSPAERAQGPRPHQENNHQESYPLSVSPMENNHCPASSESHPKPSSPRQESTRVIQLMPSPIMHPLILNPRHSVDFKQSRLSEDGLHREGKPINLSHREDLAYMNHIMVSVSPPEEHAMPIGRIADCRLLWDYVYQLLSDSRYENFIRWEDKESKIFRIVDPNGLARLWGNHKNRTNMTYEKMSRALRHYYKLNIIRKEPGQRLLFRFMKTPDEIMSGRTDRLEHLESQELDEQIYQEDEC
sequence,measurement,setting,value
CCACCT,binding signal,[1],"1.07 fold enrichment (6-mer frequency, TF over GST control)"
same,binding signal,[2],"1.19 fold enrichment (6-mer frequency, TF over GST control)"
same,binding signal,[3],"1.15 fold enrichment (6-mer frequency, TF over GST control)"
same,binding signal,[4],"1.07 fold enrichment (6-mer frequency, TF over GST control)"
same,binding signal,[5],"1.13 fold enrichment (6-mer frequency, TF over GST control)"
same,binding signal,[6],"1.08 fold enrichment (6-mer frequency, TF over GST control)"
same,binding signal,[7],"1.1 fold enrichment (6-mer frequency, TF over GST control)"
same,binding signal,[8],"1.19 fold enrichment (6-mer frequency, TF over GST control)"
same,binding signal,[9],"1.08 fold enrichment (6-mer frequency, TF over GST control)"
same,binding signal,[10],"1.06 fold enrichment (6-mer frequency, TF over GST control)"
